High-throughput results: PubChem, several laboratories
CHOP inh = blocks CHOP induction under ER stress | inhibition, % at 10 µM | 220,000 compounds, 3.8% hits | CHO-K1 CHOP-promoter luciferase, tunicamycin-induced, 15-18 h;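 active = compounds that reduced the stress-induced luciferase reporter signal by more than about 70% of percent inhibition, limit read from the data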;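 note: 0% = tunicamycin plus vehicle and 100% = wells without tunicamycin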
KKLEB tox = reduces viability of KKLEB cystic fibrosis airway cells | KKLEB CF airway cells viability, ATPlite luminescence, overnight; hits give low values; cells stimulated with P. aeruginosa culture filtrate | activity change (cytotoxicity), % at 5 µM | 360,000 compounds, 0.36% hits;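 active = corrected activity change at or below -50% at 5 µM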
Peg3 prom inh-1 = reduces Peg3 promoter-driven luciferase expression in HeLa. AID 588405. 360,000 compounds, 1.7% hits. inhibition, % at 20 µM. HeLa PEG-Prom luciferase reporter, luminescence, overnight;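 active = inhibition of at least 50% at 20 µM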
CF NFkB inh = cystic fibrosis NF-kB activation inhibition; AID 588850; inhibition, % at 5 µM; KKLEB NF-kB-GFP reporter, PAF-induced, GFP fluorescence overnight; 360,000 compounds, 0.86% hits;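 active = at least 50% inhibition at 5 µM, scaled per plate between neutral and stimulator controls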;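 note: PAF is a Pseudomonas aeruginosa culture filtrate used as stimulus; plate controls were PAF-stimulated DMSO wells for no effect and unstimulated DMSO wells for full effect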
HIF-2a inh = HIF-2a inhibition. 360,000 compounds, 0.72% hits. inhibition, % at 18.8 µM. 786-0 RCC cells HIF-2a reporter, luciferase luminescence, overnight;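 active = inhibition of the luminescence signal of 40% or more relative to plate controls, in a single-dose primary screen at 18.75 µM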
TRPM1 prom inh = reduces MITF-dependent TRPM1 promoter luciferase signal; SK-MEL-5 TRPM1 promoter luciferase, 24 h; inhibition, % at 12.5 µM; 330,000 compounds, 0.83% hits;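 active = mean inhibition across replicates of 60% or more, whatever share of single replicates reaches that level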
CHOP confirm = confirmation of CHOP induction inhibitors; shares compounds with CHOP inh; CHO-CHOP promoter luciferase reporter, tunicamycin-induced, luminescence; inhibition, % at 10 µM; 2,100 compounds, 45% hits; AID 504437;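 active = mean of three repeat readings of reporter signal inhibition above a set limit, cut at about 70% in these data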;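 note: 0% = tunicamycin plus vehicle and 100% = wells lacking tunicamycin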
Peg3 prom inh-2 = confirmation of Peg3 promoter inhibitors. shares compounds with Peg3 prom inh-1. HeLa PEG-Prom luciferase reporter, luminescence, overnight. inhibition, % at 20 µM. 1,300 compounds, 84% hits. AID 602417;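 active = at 20 µM dose, 40% or more inhibition averaged across four replicates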
CF NFkB inh conf = confirmation of cystic fibrosis induced NF-kB inhibitors | inhibition, % at 5 µM | KKLEB CF airway cells, PAF-induced NF-kB-GFP fluorescence, overnight | 1,300 compounds, 64% hits | shares compounds with CF NFkB inh; in the data active = inhibition above about 40%;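 note: stimulus PAF is a Pseudomonas aeruginosa filtrate and not platelet activating factor; plate controls were DMSO wells with stimulus for no effect and unstimulated DMSO wells for full effect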
Mdm2 MdmX conf = Mdm2/MdmX (human) interaction inhibition, confirmed; shares compounds with HIF-2a inh; SaOS-2 split-luciferase Mdm2/MdmX complementation, luminescence; inhibition, % at 8 µM; 740 compounds, 99% hits; AID 504601;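 active = mean inhibition of the luminescence signal across two replicates at or above 26 percent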
Target sequence (O15151 whole entry, looked up): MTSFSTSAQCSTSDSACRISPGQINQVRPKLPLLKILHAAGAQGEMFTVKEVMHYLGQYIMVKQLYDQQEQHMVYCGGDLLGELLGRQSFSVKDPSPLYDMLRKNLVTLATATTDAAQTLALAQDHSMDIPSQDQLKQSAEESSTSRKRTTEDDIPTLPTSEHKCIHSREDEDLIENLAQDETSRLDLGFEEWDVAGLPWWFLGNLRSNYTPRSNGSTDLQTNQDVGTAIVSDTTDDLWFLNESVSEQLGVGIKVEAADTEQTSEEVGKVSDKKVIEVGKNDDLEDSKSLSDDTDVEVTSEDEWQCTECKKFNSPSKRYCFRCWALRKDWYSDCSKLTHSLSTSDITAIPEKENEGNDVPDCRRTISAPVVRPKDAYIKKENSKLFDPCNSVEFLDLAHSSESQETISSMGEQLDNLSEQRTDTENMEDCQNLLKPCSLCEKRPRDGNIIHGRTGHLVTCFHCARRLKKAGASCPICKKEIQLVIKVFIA
Target sequence (Q00987 whole entry, looked up): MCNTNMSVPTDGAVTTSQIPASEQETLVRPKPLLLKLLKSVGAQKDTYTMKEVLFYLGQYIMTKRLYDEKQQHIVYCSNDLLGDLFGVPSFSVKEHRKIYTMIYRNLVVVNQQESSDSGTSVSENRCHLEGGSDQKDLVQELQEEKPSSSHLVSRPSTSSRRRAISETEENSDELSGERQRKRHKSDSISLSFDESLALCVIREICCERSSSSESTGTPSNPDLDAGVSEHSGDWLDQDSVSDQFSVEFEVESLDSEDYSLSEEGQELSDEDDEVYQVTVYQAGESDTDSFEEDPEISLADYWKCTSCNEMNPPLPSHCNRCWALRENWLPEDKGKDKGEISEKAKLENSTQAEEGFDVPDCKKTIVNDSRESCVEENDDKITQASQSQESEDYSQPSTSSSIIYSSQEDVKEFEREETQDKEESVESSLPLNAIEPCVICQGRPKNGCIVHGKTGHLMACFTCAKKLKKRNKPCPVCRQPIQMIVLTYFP
HIF-2a inh conf = HIF-2a inhibition, single concentration confirmation | inhibition, % at 18.8 µM | 786-0 RCC cells, HIF-2a luciferase reporter luminescence, overnight | 1,800 compounds, 56% hits | AID 651580 | shares compounds with HIF-2a inh;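 active = mean inhibition across four replicates of at least 40 percent at the single tested concentration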
HIF-1a counter = counter-screen for HIF-2a inhibitors: HIF-1a inhibition in MiaPaCa-2 cells | MiaPaCa-2 HIF-1a luciferase reporter, desferoxamine, overnight | shares compounds with HIF-2a inh | inhibition, % at 18.8 µM | 1,800 compounds, 72% hits;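 active = mean inhibition of the reporter signal across four replicates at the single tested dose of 50% or more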
Numbers without * were called inactive; · = not tested or not shown. A selection: hits, their analogues and other compounds. The true share with any hit is near 4.3%.

SMILES	CHOP inh	KKLEB tox	Peg3 prom inh-1	CF NFkB inh	HIF-2a inh	TRPM1 prom inh	CHOP confirm	others
COc1cc(/C=C(/C#N)c2nc3ccccc3[nH]2)ccc1OCC(=O)Nc1ccccc1C(C)C	107.5*	5.0	4.7	-0.2	-11.3	-4.0	116.3*	Mdm2 MdmX conf=101.2*
CCc1nnc(NS(=O)(=O)c2ccc(NC(=S)NC(=O)/C=C/c3ccccc3)cc2)s1	28.9	5.5	4.2	-27.4	7.1	-2.0	·
O=C(c1ccccc1)c1cc(Cl)ccc1N1C(=O)C=CC1=O	105.7*	-14.2	105.4*	58.0*	75.0*	83.6*	-10.3	HIF-2a inh conf=78.4*;HIF-1a counter=-10.8
C[C@@H]1CC=C[C@H]2[C@H]1C(=O)N(Cc1ccccc1)[C@H]2c1ccc2ccccc2c1Br	98.2*	-35.1	32.7	73.6*	42.4*	-0.9	59.0	CF NFkB inh conf=53.9*;HIF-2a inh conf=23.4;HIF-1a counter=72.4*
CCN(CC)C(=O)CN(c1ccc2c(c1)OCO2)S(C)(=O)=O	1.0	0.6	-1.2	-16.7	0.5	-5.9	·
CC1(C(=O)NS(=O)(=O)c2cccs2)CCN1C(=O)CC1CCCCC1 (stereo not given)	·	-7.3	10.1	-20.0	12.1	·	·
Cn1c(/C(C#N)=C(\O)c2ccccc2Cl)nc2ccccc21	·	1.7	-5.1	5.2	-3.1	1.2	·
O=c1c(Br)c(Br)cnn1-c1ccccc1	106.0*	-84.6*	108.5*	89.8*	96.0*	92.3*	118.0*	HIF-2a inh conf=98.9*;HIF-1a counter=107.0*
CC(C)CC(=O)/C(=C\c1ccc(Cl)cc1Cl)n1cncn1	109.1*	-81.3*	104.7*	86.1*	94.4*	86.1*	2.9	HIF-2a inh conf=93.9*;HIF-1a counter=107.2*
CCOC(=O)c1nc(S(C)(=O)=O)ncc1Cl	·	-4.4	105.4*	68.8*	46.1*	28.6	92.3*	CF NFkB inh conf=-14.2;HIF-2a inh conf=-3.2;HIF-1a counter=6.1
CCOC(=O)C1=CCN(S(=O)(=O)c2ccccc2Br)C1c1ccc(F)cc1 (stereo not given)	·	-18.7	16.1	17.1	6.9	·	·
CC(C)NC(=O)C1(C)CCN1C(=O)c1cccc(F)c1 (stereo not given)	·	-1.4	7.5	-5.1	3.4	·	·
COc1cc(-c2cnc3c(NC=O)cc(-c4ccc(S(C)(=O)=O)cc4)cn23)cc(OC)c1OC	·	-11.2	23.1	26.8	12.7	·	·
Cn1ncc2c(O/N=C(\N)c3ccc(C(C)(C)C)cc3)ncnc21	98.9*	-43.5	112.2*	57.9*	93.1*	80.1*	85.4*	CF NFkB inh conf=87.8*;Mdm2 MdmX conf=103.0*;HIF-2a inh conf=98.3*;HIF-1a counter=-197.5
COc1ccc(CNC(=O)COC(=O)CCCOc2ccc(Cl)cc2Cl)cc1OC	20.8	4.6	-1.9	6.1	31.4	3.3	·
CN1/C(=C/C(=O)c2nc(S(C)(=O)=O)ncc2Cl)C(C)(C)c2ccccc21	·	-47.1	111.0*	94.6*	91.5*	105.7*	116.8*	Mdm2 MdmX conf=103.2*
O=C(OCn1ncc(Cl)c(Cl)c1=O)c1ccc(C(F)(F)F)cc1	104.2*	-12.3	105.4*	49.2	93.3*	53.5	116.4*	Mdm2 MdmX conf=103.0*;HIF-2a inh conf=60.4*;HIF-1a counter=104.5*
COc1ccc(C(=O)c2c(C(F)(F)F)oc3c2C(=O)c2ccccc2C3=O)cc1	105.7*	-82.6*	99.4*	88.4*	27.1	104.9*	117.4*	Mdm2 MdmX conf=97.2*
CCCc1cc(-c2[nH]ncc2-c2ccc3c(c2)OCCCO3)c(O)cc1O	101.3*	-5.2	68.9*	50.5*	45.6*	13.9	9.4	CF NFkB inh conf=68.2*;HIF-2a inh conf=30.2;HIF-1a counter=81.5*
COc1ccc(C(=O)/C=C/Nc2ccc(S(=O)(=O)Nc3onc(C)c3C)cc2)cc1	10.9	11.2	-53.7	11.7	-29.7	6.1	·
Cn1nnnc1Sc1ncnc2scc(-c3ccc4c(c3)OCO4)c12	·	-21.6	75.5*	47.9	62.8*	29.1	·	Peg3 prom inh-2=77.5*;HIF-2a inh conf=40.0;HIF-1a counter=77.5*
Clc1ccc2c(N/N=C/c3ccccc3Br)ccnc2c1	99.7*	-42.6	84.0*	-49.7	-27.3	83.4*	76.9*	Mdm2 MdmX conf=102.7*
CC1C/C(=C/c2ccncc2)C(=O)/C(=C/c2ccncc2)C1 (stereo not given)	99.3*	-54.9*	104.2*	82.0*	94.5*	106.2*	-59.0	Mdm2 MdmX conf=100.2*
O=C1CCN(Cl)C(=O)N1Cl	·	·	·	·	-4.9	·	·
CCSc1nnc(NC(=O)c2ccc(Br)s2)s1	·	9.6	-137.8	-9.7	-80.4	-46.5	·
SMILES	CHOP inh	KKLEB tox	Peg3 prom inh-1	CF NFkB inh	HIF-2a inh	TRPM1 prom inh	CHOP confirm	others
Cc1ccc(S(=O)(=O)Nc2ccc3ccccc3c2[N+](=O)[O-])cc1	·	-3.6	31.5	-8.0	-0.7	25.3	·
CC(=O)N1c2cc3ccccc3cc2N(C(C)=O)c2cc3ccccc3cc21	·	-1.4	8.4	-0.5	4.6	1.9	·
COc1ccc(CN2C(=NC(=O)CCc3ccccc3)SC3CS(=O)(=O)CC32)cc1 (stereo not given)	·	11.0	34.6	-9.5	9.0	0.6	·
Cc1ccc(-n2ncc(Br)c(Br)c2=O)cc1	104.8*	-35.9	102.2*	69.1*	92.3*	83.4*	120.8*	HIF-2a inh conf=98.7*;HIF-1a counter=102.2*
Cc1ccc(C(=O)O/N=C(\N)c2ccccn2)cc1	·	-22.0	106.5*	9.3	62.1*	67.4*	·	Peg3 prom inh-2=76.8*;Mdm2 MdmX conf=49.0*
COc1ccc(CCNC(=O)CCC(=O)NC2CCCC(C)C2C)cc1OC (stereo not given)	·	22.6	9.8	-6.5	20.7	5.1	·
CN(C)C(=O)CCc1ccc2c3c([nH]c2c1)[C@]1(CCC2CCCC2)[C@@H](C(=O)N2CCOCC2)C[C@H](CC(=O)NCc2cccc(C(F)(F)F)c2)C(=O)N1CC3	·	9.9	28.6	-17.2	0.3	17.8	·
S=C(Nc1ccccc1)Nc1ccc(OCc2ccc(Cl)cc2Cl)cc1	107.7*	0.4	78.7*	2.0	92.8*	82.4*	115.1*	Peg3 prom inh-2=73.5*;HIF-2a inh conf=97.9*;HIF-1a counter=99.7*
